Results taken from PubChem BioAssay.
Active and inactive are the calls of the source. Unless noted, the rule behind the calls is not given here.

Experiments:
[1] = anti-His antibody binders, primary screen, artefact control for SMM control protein annotation, biochemical, small-molecule microarray, 635 nm fluorescence (AID 1128); details: anti-His Alexa647 antibody binding, higher = more signal;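 note: score merges feature fluorescence with signal-to-noise for each printed compound spot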
[2] = system: Human papillomavirus type 1a E7 protein (residues 1-88); assay: HPV1a E7 small-molecule binders, primary screen, biochemical, small-molecule microarray, residues 1-88, 635 nm (AID 1129); details: small-molecule microarray binding, fluorescence 635 nm; higher = more signal
[3] = target: Focal adhesion kinase 1 (Homo sapiens) (UniProt Q05397); assay: small-molecule microarray binders of FAK, primary screen, biochemical, 635/667 nm fluorescence, BSA, DTT (AID 1130); details: PTK2 binding, 635 nm fluorescence, higher = more signal;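 note: composite of spot emission at 667 nm and signal to noise over triplicate slides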
Chain of Focal adhesion kinase 1 (Homo sapiens) (Q05397 whole entry, looked up): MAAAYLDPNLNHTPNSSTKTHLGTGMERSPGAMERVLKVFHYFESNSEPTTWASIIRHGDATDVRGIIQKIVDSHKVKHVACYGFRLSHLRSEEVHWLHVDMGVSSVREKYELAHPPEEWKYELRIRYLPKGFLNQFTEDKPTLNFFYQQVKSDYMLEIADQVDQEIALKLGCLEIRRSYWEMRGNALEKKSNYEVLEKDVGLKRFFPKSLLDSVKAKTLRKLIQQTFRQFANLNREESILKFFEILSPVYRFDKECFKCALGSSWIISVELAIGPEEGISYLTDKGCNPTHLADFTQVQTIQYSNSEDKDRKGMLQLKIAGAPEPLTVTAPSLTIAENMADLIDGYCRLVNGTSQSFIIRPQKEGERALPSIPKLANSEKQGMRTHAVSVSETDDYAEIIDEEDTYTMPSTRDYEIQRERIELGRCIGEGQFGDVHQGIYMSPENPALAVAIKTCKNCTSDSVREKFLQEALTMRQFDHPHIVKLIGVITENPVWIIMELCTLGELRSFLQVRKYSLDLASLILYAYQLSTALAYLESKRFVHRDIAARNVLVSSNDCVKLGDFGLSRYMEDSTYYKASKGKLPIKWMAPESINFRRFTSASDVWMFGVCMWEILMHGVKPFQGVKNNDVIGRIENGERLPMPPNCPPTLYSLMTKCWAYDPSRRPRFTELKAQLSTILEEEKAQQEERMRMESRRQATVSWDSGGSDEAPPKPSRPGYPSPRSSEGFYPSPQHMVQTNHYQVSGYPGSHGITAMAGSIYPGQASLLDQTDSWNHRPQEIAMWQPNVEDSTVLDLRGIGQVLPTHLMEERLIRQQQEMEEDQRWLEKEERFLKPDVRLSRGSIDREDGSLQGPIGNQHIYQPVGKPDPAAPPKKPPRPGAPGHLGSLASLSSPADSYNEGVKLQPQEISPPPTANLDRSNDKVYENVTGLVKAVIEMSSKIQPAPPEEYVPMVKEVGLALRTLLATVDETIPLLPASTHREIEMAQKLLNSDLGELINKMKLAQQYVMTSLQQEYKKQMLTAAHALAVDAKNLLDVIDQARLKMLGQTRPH

[4] = system: Fibrinogen (Alexa647-labelled); assay: fibrinogen binders on compound microarrays, profiling panel, artefact control for SMM control-protein annotation, biochemical, small-molecule microarray, 635/667 nm fluorescence (AID 1131); details: fibrinogen-A647 binding fluorescence, higher = more signal;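 note: z-score merges 667 nm fluorescence with per-spot signal-to-noise over triplicate slides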
[5] = target: Follistatin (Homo sapiens) (UniProt P19883); assay: follistatin binders on small-molecule microarrays, primary screen, biochemical, small-molecule microarray, 635/667 nm fluorescence (AID 1132); details: FST binding, 635 nm fluorescence, higher = more signal
Chain of Follistatin (Homo sapiens) (P19883 whole entry, looked up): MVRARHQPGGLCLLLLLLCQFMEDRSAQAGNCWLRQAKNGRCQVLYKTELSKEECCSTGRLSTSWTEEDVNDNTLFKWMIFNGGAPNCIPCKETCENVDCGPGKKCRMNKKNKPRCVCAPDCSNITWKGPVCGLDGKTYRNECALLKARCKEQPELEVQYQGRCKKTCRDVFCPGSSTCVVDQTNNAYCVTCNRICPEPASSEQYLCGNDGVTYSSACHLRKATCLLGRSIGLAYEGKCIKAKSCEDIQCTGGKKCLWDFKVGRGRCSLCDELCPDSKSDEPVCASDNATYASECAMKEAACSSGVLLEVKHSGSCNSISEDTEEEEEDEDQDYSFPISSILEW

[6] = target: Fibroblast growth factor 2 (Homo sapiens) (UniProt P09038); assay: FGF2 binders on small-molecule microarrays, primary screen, biochemical, small-molecule microarray, 635/667 nm fluorescence (AID 1133); details: small-molecule microarray binding, FGF2, fluorescence 635/667; higher = more signal
Chain of Fibroblast growth factor 2 (Homo sapiens) (P09038 whole entry, looked up): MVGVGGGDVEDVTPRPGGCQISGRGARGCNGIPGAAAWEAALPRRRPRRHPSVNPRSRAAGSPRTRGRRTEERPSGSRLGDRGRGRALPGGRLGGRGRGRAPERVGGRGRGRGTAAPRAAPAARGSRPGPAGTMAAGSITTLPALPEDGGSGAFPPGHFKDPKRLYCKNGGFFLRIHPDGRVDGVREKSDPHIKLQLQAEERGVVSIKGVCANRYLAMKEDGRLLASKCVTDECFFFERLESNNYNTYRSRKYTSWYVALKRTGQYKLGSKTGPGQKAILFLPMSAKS

[7] = mitochondrial membrane potential change in A549 cells, profiling panel, cell-based, JC-1 fluorescence, basal, 24 h, 100 nL (AID 1138); details: higher = more signal;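 note: A549 lung adenocarcinoma cells under basal conditions with no added stimulus; test concentration not given here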
Lefty1 = Lefty1 binders on small-molecule microarrays, primary screen, biochemical, small-molecule microarray, 635/667 nm fluorescence (AID 1139); details: small-molecule microarray binding, fluorescence 635/667; higher = more signal
[8] = system: wheat germ agglutinin (Triticum aestivum), Alexa647-labelled; assay: wheat germ agglutinin binders on compound microarrays, profiling panel, artefact control for SMM control-protein annotation, biochemical, small-molecule microarray, 635/667 nm fluorescence (AID 1140); details: WGA-A647 binding, 635 nm fluorescence, higher = more signal;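 note: score merges 667 nm feature emission with signal to noise over triplicate slides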
[9] = target: Luciferin 4-monooxygenase (Photinus pyralis) (UniProt P08659); assay: firefly luciferase enzyme inhibitors, primary screen, biochemical, luminescence, purified enzyme, 2006 set (AID 1141); details: SteadyGlo luminescence, 30 min, higher = more signal, called active from +8 up or from −8 down;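 note: cell-free assay with purified firefly luciferase at 100 ng per well in PBS; test concentration not given here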
Chain of Luciferin 4-monooxygenase (Photinus pyralis) (P08659 whole entry, looked up): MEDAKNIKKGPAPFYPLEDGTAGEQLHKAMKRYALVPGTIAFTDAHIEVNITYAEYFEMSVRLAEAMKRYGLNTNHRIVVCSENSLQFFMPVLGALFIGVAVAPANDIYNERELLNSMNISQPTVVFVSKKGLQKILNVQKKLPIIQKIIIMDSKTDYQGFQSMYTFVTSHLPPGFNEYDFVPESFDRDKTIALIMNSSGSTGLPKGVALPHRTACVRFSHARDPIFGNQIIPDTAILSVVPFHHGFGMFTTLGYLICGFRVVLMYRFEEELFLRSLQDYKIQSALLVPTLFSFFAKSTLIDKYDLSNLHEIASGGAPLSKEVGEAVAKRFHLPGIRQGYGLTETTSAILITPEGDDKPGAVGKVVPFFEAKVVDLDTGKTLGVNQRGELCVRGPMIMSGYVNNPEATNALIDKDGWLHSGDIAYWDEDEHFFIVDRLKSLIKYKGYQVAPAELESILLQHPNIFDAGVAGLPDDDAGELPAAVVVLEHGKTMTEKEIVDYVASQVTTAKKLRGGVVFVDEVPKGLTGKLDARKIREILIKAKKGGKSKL

[10] = system: Wnt5a (protein binding on small-molecule microarray); assay: Wnt5a binders on small-molecule microarray, primary screen, biophysical, 635/667 nm fluorescence (AID 1142); details: 635 nm fluorescence, higher = more signal;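 note: fluorescence read at 667 nm with signal to noise per printed feature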
[11] = cell viability in Huh7 cells, primary screen, cytotoxicity control for HCV replication inhibitor project, CellTiter-Glo luminescence, basal, 48 h (AID 1143); details: Huh7 HCV replicon, higher = more signal, called active from +8 up or from −8 down;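 note: Huh7 hepatoma cells carrying a hepatitis C replication reporter with no stimulus; test concentration not given here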
[12] = P. aeruginosa biofilm formation inhibitors, primary screen, PAO1 strain, BacTiter-Glo luminescence, LB-PBS (AID 1144); details: 12 h, higher = more signal
[13] = CREB reporter modulators without forskolin, primary screen, cell-based, PC12, CRE-LacZ reporter, unstimulated (AID 1145); details: no forskolin, luminescence, 4.5 h, higher = more signal, called active from +8 up or from −8 down
[14] = CREB reporter modulators under forskolin, primary screen, cell-based, PC12, CRE-LacZ reporter, forskolin-stimulated (AID 1146); details: luminescence, 4.5 h, higher = more signal, called active from +8 up or from −8 down;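 note: PC12 cells with 6xCRE LacZ reporter stimulated by forskolin 10 µM; beta-galactosidase reporter signal reflecting CREB driven transcription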
[15] = target: Streptavidin (Streptomyces avidinii) (UniProt P22629); assay: streptavidin binders on small-molecule microarray, primary screen, artefact control for SMM compound annotation, biophysical, 635/667 nm fluorescence (AID 1147); details: streptavidin binding, higher = more signal;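 note: signal reflects streptavidin binding to arrayed compounds as a control protein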
Chain of Streptavidin (Streptomyces avidinii) (P22629 whole entry, looked up): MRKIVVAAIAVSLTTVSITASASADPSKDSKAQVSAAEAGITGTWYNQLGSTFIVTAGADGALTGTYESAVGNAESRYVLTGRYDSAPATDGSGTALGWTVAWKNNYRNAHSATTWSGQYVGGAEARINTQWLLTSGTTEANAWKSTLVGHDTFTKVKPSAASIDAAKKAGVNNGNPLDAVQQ

[16] = small-molecule binders of probe aInhba, primary screen, biochemical, small-molecule microarray, 635/667 nm fluorescence (AID 1148); details: higher = more signal;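 note: score merges 667nm spot fluorescence with signal-to-noise for antibody binding to printed compounds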
Torsin-1A (Homo sapiens) [17] = target: Torsin-1A (Homo sapiens) (UniProt O14656); assay: torsin A binders from cell lysate, primary screen, small-molecule microarray, wild-type, 635/667 nm (AID 1149); details: COS7 hTOR1A-WT lysate, 635 nm fluorescence, higher = more signal
Chain of Torsin-1A (Homo sapiens) (O14656 whole entry, looked up): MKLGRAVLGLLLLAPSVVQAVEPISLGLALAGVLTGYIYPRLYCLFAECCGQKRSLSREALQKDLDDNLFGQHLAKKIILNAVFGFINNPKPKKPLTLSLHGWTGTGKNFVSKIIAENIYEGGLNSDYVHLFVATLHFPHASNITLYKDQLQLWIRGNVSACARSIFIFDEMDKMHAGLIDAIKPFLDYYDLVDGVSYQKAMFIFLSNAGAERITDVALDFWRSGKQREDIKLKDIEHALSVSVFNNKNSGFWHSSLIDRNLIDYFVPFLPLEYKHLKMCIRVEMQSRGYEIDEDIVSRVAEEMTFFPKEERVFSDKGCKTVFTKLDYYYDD

Torsin-1A (Homo sapiens) [18] = target: Torsin-1A (Homo sapiens) (UniProt O14656); assay: small-molecule binders of mutant TOR1A in lysate, primary screen, cell lysate, small-molecule microarray, COS7 lysate, 635/667 nm fluorescence (AID 1150); details: COS7 hTOR1A mutant lysate, 635 nm fluorescence, higher = more signal;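 note: score pools 667 nm emission and signal to noise measuring lysate protein binding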
[19] = system: Sonic hedgehog protein (Shh); assay: small-molecule binders of Shh protein, primary screen, biochemical, small-molecule microarray, 635/667 nm fluorescence (AID 1151); details: small-molecule microarray binding, 635 nm fluorescence; higher = more signal;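 note: Shh protein binding to compounds spotted on small-molecule microarray slides; score combines spot fluorescence intensity with signal-to-noise across triplicate slides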

Structure (SMILES) | composite z-score [1] | composite z-score [2] | composite z-score [3] | composite z-score [4] | composite z-score [5] | composite z-score [6] | z-score [7] | composite z-score (Lefty1) | composite z-score [8] | z-score [9] | composite z-score [10] | z-score [11] | z-score [12] | z-score [13] | z-score [14] | composite z-score [15] | composite z-score [16] | composite z-score (Torsin-1A (Homo sapiens) [17]) | composite z-score (Torsin-1A (Homo sapiens) [18]) | composite z-score [19]
COc1ccc(CCNC(=O)[C@@H]2c3ccccc3C(=O)N(Cc3cc(F)cc(C(F)(F)F)c3)[C@H]2c2ccc(CO)cc2)cc1 | 0.634 | 0.544 | 0.137 | 0.227 | 1 | 0.409 | 3.34 | -0.192 | 0.871 | -1.13 (inactive) | 0.0093 | -0.489 (inactive) | 0.869 (inactive) | 0.585 (inactive) | -1.11 (inactive) | 0.234 | 0.396 | 0.642 | 0.478 | 0.618
COc1cccc(C)c1NC(=O)O[C@H]1[C@H](OC(=O)Nc2ccccc2)[C@@H](OC(=O)Nc2ccccc2)[C@@H](OC)O[C@@H]1CO | 1.78 | 1.29 | 0.452 | 1.01 | 1.38 | 0.432 | -1.54 | 0.662 | 1.04 | -0.321 (inactive) | 0.486 | -4.16 (inactive) | -1.16 (inactive) | 1.61 (inactive) | -2.37 (inactive) | 0.163 | 0.0227 | 2.57 | 0.958 | 0.958
CN1C(=O)C2C(C1=O)C1C=C(CCCO)C2C(C2CC2)N1C (stereo not given) | -0.194 | -0.404 | 0.813 | -1.04 | -0.39 | 0.628 | 0.772 | -0.991 | 0.0425 | -0.224 (inactive) | 0.0748 | -2.56 (inactive) | 0.189 (inactive) | 0.0295 (inactive) | -0.984 (inactive) | -0.45 | 0.0543 | -0.427 | -0.454 | -0.685
C=CC[C@H](O)c1ccc(O)c(F)c1 | -0.234 | -1.35 | -0.677 | -2.61 | -1.28 | -0.975 | 0.414 | -0.618 | -0.318 | -0.857 (inactive) | -0.863 | -0.48 (inactive) | -0.955 (inactive) | -0.0392 (inactive) | -0.535 (inactive) | -1.39 | -0.0429 | -3.98 | -1.66 | -1.11
C=CCOC(=O)[C@@H]1[C@H]2C(=O)O[C@H](c3ccccc3)[C@H](c3ccccc3)N2[C@H](c2ccc(OCCOC(=O)[C@@H]3C[C@@H]4C(=O)N[C@@H](CC(C)C)C(=O)N4[C@@H]3c3ccc(O)cc3)cc2)[C@@]12C(=O)Nc1ccc(I)cc12 | 1.52 | 1.2 | 0.601 | 0.666 | 1.44 | 1.26 | -1.58 | 1.44 | 0.182 | -0.248 (inactive) | 0.601 | -0.259 (inactive) | -0.282 (inactive) | -0.655 (inactive) | -1.23 (inactive) | 0.834 | 1.27 | 0.271 | 0.506 | 2.2
C=C(COC)C(=O)CC[C@@H](OC(=O)c1ccccc1-c1ccccc1C(=O)O)c1ccccc1OCCO | 0.116 | 1.15 | -0.267 | 0.599 | 1.29 | 1.64 | -0.0562 | 0.922 | -0.272 | -6.94 (inactive) | 0.502 | -0.714 (inactive) | -0.693 (inactive) | 2.73 (inactive) | 15.8 (active) | -0.695 | -0.0762 | 1.49 | 0.0126 | 1.45
C[N+](C)(C)CCCC[C@@H]1NC(=O)[C@H]2C[C@@H](C(=O)NCCCCCN)[C@@H](c3ccc(O)cc3)N2C1=O | 3.32 | 1.21 | 0.599 | 1.04 | 1.39 | 1.66 | 0.729 | 1.7 | 1.36 | -0.993 (inactive) | 0.801 | -0.147 (inactive) | 0.69 (inactive) | 1.11 (inactive) | 0.466 (inactive) | 2.29 | 0.228 | 0.926 | 0.6 | 2.17
C=CCNC(=O)[C@H]1[C@@H]2C(=O)O[C@@H](c3ccccc3)[C@@H](c3ccccc3)N2[C@@H](c2ccc(OCCO)cc2)[C@]12C(=O)N(C(=O)OCCOC)c1ccc(C#CCNC(N)=O)cc12 | 1.9 | 1.15 | 0.621 | 0.811 | 1.37 | 1.71 | -0.0216 | 0.707 | 0.929 | -0.0331 (inactive) | 0.0992 | -0.646 (inactive) | -1.36 (inactive) | -0.618 (inactive) | -0.779 (inactive) | 0.286 | -0.0313 | 0.668 | 0.83 | 0.984
COC(=O)[C@@]1(Cc2ccc(F)cc2)[C@H]2c3cc(C(=O)N4CCCC4)n(Cc4ccc(C(F)(F)F)nc4)c3C[C@H]2CN1C(=O)c1ccccc1 | 1.2 | 1.19 | 1.16 | 1.01 | 1.38 | -0.71 | 1.3 | -0.13 | 1.06 | 3.14 (inactive) | 0.406 | -2.55 (inactive) | 0.193 (inactive) | 0.197 (inactive) | -0.388 (inactive) | 1.99 | -0.025 | 1.45 | 1.14 | -0.388
